A word on the inhibition: it is the change of the read-out against control, counted positive when it falls.

Several values for one entry are separate records, joined by “and”; a condition that tells them apart may be missing. Identical values can stand only once. Activity calls are given as the source filed them. How the calls were made is not given here.

In this experiment the target is Lethal factor (Bacillus anthracis) (UniProt P15917). Nature of the experiment: Lethal factor protease inhibitors, Bacillus anthracis, multiplex microsphere cleavage assay, validation set (AID 588461). Particulars: flow cytometry, at 10 µM, stronger effect = higher value. In general terms: Flow cytometry measures light scatter and fluorescence of single cells or particles in a stream.
Lethal factor (Bacillus anthracis), sequence (P15917 whole entry, looked up): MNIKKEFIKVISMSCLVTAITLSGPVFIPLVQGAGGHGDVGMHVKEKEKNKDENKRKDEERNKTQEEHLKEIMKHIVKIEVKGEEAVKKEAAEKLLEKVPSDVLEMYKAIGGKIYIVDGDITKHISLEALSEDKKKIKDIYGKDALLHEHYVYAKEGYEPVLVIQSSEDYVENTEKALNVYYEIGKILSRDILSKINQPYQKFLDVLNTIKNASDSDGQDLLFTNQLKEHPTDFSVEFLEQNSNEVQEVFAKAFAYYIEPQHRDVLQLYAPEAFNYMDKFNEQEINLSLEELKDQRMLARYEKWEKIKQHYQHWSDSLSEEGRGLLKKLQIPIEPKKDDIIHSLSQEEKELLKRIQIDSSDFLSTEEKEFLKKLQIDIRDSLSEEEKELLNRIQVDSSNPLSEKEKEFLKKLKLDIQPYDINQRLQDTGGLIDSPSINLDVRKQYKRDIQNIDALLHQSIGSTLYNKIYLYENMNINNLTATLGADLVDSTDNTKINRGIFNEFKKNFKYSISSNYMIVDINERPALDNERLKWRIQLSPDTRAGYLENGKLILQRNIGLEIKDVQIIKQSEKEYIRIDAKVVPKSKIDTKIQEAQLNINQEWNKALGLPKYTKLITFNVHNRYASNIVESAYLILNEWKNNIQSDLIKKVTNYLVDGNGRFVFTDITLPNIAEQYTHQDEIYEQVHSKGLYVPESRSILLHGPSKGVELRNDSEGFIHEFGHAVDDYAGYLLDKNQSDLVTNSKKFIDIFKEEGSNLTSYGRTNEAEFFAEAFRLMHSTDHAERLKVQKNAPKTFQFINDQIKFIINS
For the compound `O=C1[C@@H]2CSCN2C(=O)CN1Cc1ccc(F)cc1`, the inhibition is 3.4% (inactive).

Consider `O=[N+]([O-])c1cc(/C=N/n2cnnc2)ccc1N1CCCC1`, for which the inhibition was -3.3% (inactive).

With `Cc1cc(Cl)cc2c1NC(=O)[C@]21[C@@H]2C(=O)N(Cc3ccccc3)C(=O)[C@@H]2[C@@H]2CCCN21`, the inhibition is 2.3% (inactive).

For `COc1ccccc1C(=O)N=C1NC(=O)CC2C(=O)NCCN12` (stereo not given), the inhibition is -5.2% (inactive).

In the case of `COc1cc2c(cc1O)CCN(C(=O)c1ccco1)C2C` (stereo not given), the inhibition was 2.3% (inactive).

`O=C(NCCCCCc1nc2ccccc2[nH]1)c1ccccc1Cl`: the inhibition is 3.6% (inactive).

With `CCOC(=O)C(=O)N1CCN(c2ccccc2OC)CC1`, the inhibition is -4.9% (inactive).

Take `COc1cccc2cc(-c3ccccc3)c(=O)oc12`: the inhibition is 1.7% (inactive).

For `O=C(/C=C/c1ccccc1)c1ccccc1`, the inhibition was -0.6% (inactive).

As for `O=C(NCc1ccccc1Cl)NC(=O)c1ccccc1`, the inhibition was 6.8% (inactive).

In the case of `CC(=O)CCc1oc2ccccc2c1-c1ccccc1`, the inhibition is -3.1% (inactive).

`Cc1ncc([N+](=O)[O-])n1CC(O)CCl` (stereo not given): the inhibition is 2.5% (inactive).

With `CC1=NS(=O)(=O)c2cc(Cl)ccc2N1`, the inhibition was -1.8% (inactive).

Take `Cc1ccc(Cl)c(Nc2ccccc2C(=O)O)c1Cl`: the inhibition was 0.3% (inactive).

As to `COc1ccccc1OS(=O)(=O)c1ccc(NC(C)=O)cc1`, the inhibition was 3% (inactive).

In the case of `CCSC(=O)CCCCCCCCCCCO`, the inhibition was 14.5% (inactive).

Regarding `CC(C)COCC(CN(Cc1ccccc1)c1ccccc1)N1CCCC1` (stereo not given), the inhibition is -2% (inactive).

Turning to `O=C(CC1SC(=O)NC1=O)Nc1ccc(Cl)cc1` (stereo not given), the inhibition is -0.5% (inactive).

With `Cc1ccccc1NC(=O)c1c(C)cc(=O)oc1C`, the inhibition is 1.7% (inactive).

Turning to `O=C(/C=C/c1ccc(F)cc1)N1CC[C@@]2(O)CCCC[C@H]2C1`, the inhibition is 5.2% (inactive).

As for `O=C1OC(Nc2ccc3c(c2)OCO3)c2ccccc21` (stereo not given), the inhibition was -5.7% (inactive).

`CN/C(=C/[N+](=O)[O-])NCCSCc1ccc(CN(C)C)o1`: the inhibition was -7.4% (inactive).

In the case of `CCc1c(C(C)=O)oc2ccc3c(C)cc(=O)oc3c12`, the inhibition is -2.4% (inactive).

Consider `C(=C/c1nccc2c1[nH]c1ccccc12)/c1ccc2c(c1)OCO2`, for which the inhibition is -1.4% (inactive).

Regarding `Cc1csc(-c2coc3cc(O)cc(C)c3c2=O)n1`, the inhibition is 0.3% (inactive).

Take `COc1ccc(CCN=CC2=C(O)CC(C)(C)CC2=O)cc1`: the inhibition is -4.5% (inactive).

`COc1ccc(NC(=O)C2OC3OC(C)(C)OC3C3OC(C)(C)OC23)cc1` (stereo not given): the inhibition is -5.4% (inactive).

Regarding `COc1ccc(C(=O)Nc2nc3ccccc3c(=O)[nH]2)cc1`, the inhibition was -0.8% (inactive).

Turning to `CC1(C)CC(CC(=O)O)(c2ccc(Cl)cc2)CCO1` (stereo not given), the inhibition was -4.6% (inactive).

In the case of `COc1cccc(C2CCCN2Cc2nc(CCC(C)C)no2)c1` (stereo not given), the inhibition is -7.6% (inactive).

Consider `Cc1cccc(Nc2ncccc2C(=O)O)c1C`, for which the inhibition is -4.7% (inactive).

For the compound `O=C(/C=C/c1ccco1)NCc1ccc2c(c1)OCO2`, the inhibition is 6.8% (inactive).

For `O=C(N1CCCC1)C12CC3CC(C1)CC(C(=O)N1CCCC1)(C3)C2`, the inhibition was -8% (inactive).

`CCCCCC#CCC#CCC#CCC#CCCCC(=O)O`: the inhibition was -1.6% (inactive).

Turning to `CC(=O)OCC[N+](C)(C)C`, the inhibition was 3.8% (inactive) and -0.3% (inactive).

For `Nc1cccc2nc3ccccc3cc12`, the inhibition is 1.2% (inactive).

With `CS(=O)(=O)NCc1ccc(C(=O)NCc2ccccc2)cc1`, the inhibition is -4.2% (inactive).

Consider `CN1CCN(CC/C=C2/c3ccccc3Sc3ccc(S(=O)(=O)N(C)C)cc32)CC1`, for which the inhibition is 0% (inactive).

With `O=C(CN1C(=O)C2CCc3[nH]c4ccccc4c3C2C1=O)N1CCCC1` (stereo not given), the inhibition was 4.3% (inactive).

Consider `CCc1nc2ccccc2c(NC(=O)CN2CC(C)CC(C)C2)c1C` (stereo not given), for which the inhibition was 0.9% (inactive).
